Consider 44 compounds from PubChem BioAssay AID1347416 (National Center for Advancing Translational Sciences (NCATS), 2020).

The whole screen tested about 4,100 compounds, of which about 1,600 (39%) were called active. Inconclusive results (about 25%) are left out. Calls follow the shape of the dose curve; as a rule, active = well fitted inhibition curve with a large enough effect; inconclusive = small, poorly fitted or top-dose-only effect; inactive = no such curve, though single readings can be large or run the other way. The list shows a part of the results. Where a call stands in place of a potency, no number is given.
Potency is read from the fitted curve at half-maximal effect.

This experiment in a line: qHTS Validation assay for Inhibitors of Plasmodium falciparum Dd2 growth in vitro. Also: nearly all actives have a fitted effect of over 70% in size. Particulars: P. falciparum Dd2 in RBCs, SYBR Green growth, 72 h; series mostly up to 28.7 µM. The source says: Malaria, a parasitic disease spread to humans through the bite of a Plasmodium infected Anopheles mosquito, continues to be a global health burden affecting millions of people, with an estimated 228 million cases and 405,000 deaths in 2018. Concerns about safety and limitations of current antimalarial treatments strongly emphasize the need to develop new therapeutic options. The scarce number of chemotypes and validated drug targets with efficacy against the liver stage, have hindered development of new antimalarials. To address this, a chemoprophylactic drug discovery effort was conducted through a combined phenotypic high-throughput asexual blood stage and liver stage screen, providing a robust foundation to identify liver-stage active lead chemotypes. Compounds were initially screened against Plasmodium falciparum Dd2 strain parasites using a in vitro SYBRGreen-1 based 72 hr proliferation assay to identify novel chemotypes to advance to liver stage assays. NIH/NCATS Early Translation Branch Assay Submitter (PI): Anton Simeonov Ph.D.
[…] Assay Protocol: PROTOCOL TABLE (as described by Inglese et al., 2007) SEQUENCE No. (e.g., 1, 2, 3, etc.); PARAMETER (e.g., Cells, Incubation, Reagent, etc.); VALUE; DESCRIPTION SEQUENCE, Parameter, Description 1; Reagent; 3 uL complete malaria growth medium, 1536 TC treated Black clear bottom plate 2; Controls; 23 nL positive control artesunate (300 nM final) to column 1; Neutral control DMSO to columns 2-4 3; Compound; 23 nL of compounds in dose response concentration (29 uM to 0.5 nM final) 4; Reagent; 5 uL malaria infected red blood cells (2.5% hematocrit final, 0.3% parasitemia 5; Time; 72 hours at 37C (5% O2, 5% CO2, 90% N2; 95% Rh) 6; Reagent; 2 uL lysis buffer/SYBRGreen-1, 25 sec shake immediately following dispense 7; Time; ~16 hours at 37C (5% O2, 5% CO2, 90% N2; 95% Rh) 8; Detector; EnVision (PerkinElmer) bottom read at 485/14nm excitation and 535/25 nm emission NOTES (numbers refer to sequence above): 1; Complete Malaria Growth Media: 1X RPMI-1640 w/L-glutamine, 5.5g/L Albumax II, 367 uM Hypoxanthine, 25 mM HEPES, 0.25% Sodium Bicarbonate, 35 uM Gentamicin sulfate 2; Controls were added using the Kalypsis Pintool (Wako USA) equipped with 1536 pinhead 3; Compounds were added in a 7-point, titration with a high final concentration of 29 uM by Pintool from seven inter-plate titrations of library plates and two DMSO control plates at the beginning and end (see Yasgar et al., 2008). 4; Red blood cells infected with Plasmodium falciparum Dd2 parasites were used. 6; Lysis buffer: 20 mM Tris-HCl, 10 mM EDTA, 0.16% Saponin, 1.6% Triton-X, 10X SYBR Green. REFERENCE: Inglese J, Shamu CE, Guy RK. 2007. Reporting data from high-throughput screening of small-molecule libraries. Nat Chem Biol. doi:10.1038/nchembio0807-438 Yasgar A, Shinn P, Jadhav A, Auld D, Michael S, Zheng W, Austin CP, Inglese J, Simeonov A. 2008. Compound Management for Quantitative High-Throughput Screening. J Lab Autom 13:79-89. doi:10.1016/j.jala.2007.12.004
As to `COc1ccc(Cn2c(C3CCN(C(=O)Cc4ccc(F)cc4)CC3)n[nH]c2=O)cc1`, the Potency result is “inactive”. As to `COc1ccc(CNc2ncnc3c2cnn3-c2ccc(C)c(C)c2)cc1`, the Potency entry was “inactive”. Take `COc1ccc(Cl)cc1NC(=O)c1cc(C)nc2c1c(C)nn2-c1ccccc1`: the Potency result was “inactive”. With `Cc1ccc(O)c([C@H](CCN(C(C)C)C(C)C)c2ccccc2)c1`, the Potency was 4.22 µM (active). Take `CCc1noc(-c2cccn3c(CNC(=O)COc4ccc(F)cc4)nnc23)n1`: the Potency entry was “inactive”. Next, `CN(C)c1ccnc(Nc2ccc(O)cc2)c1C#N`: “inactive”; `CCC1(O)CCCN(c2ncc(C(C)(C)C(=O)O)c(N3CCOCC3)n2)C1` (centres undefined): “inactive”. Next, `Cc1ccc2nc(CCc3ccc(N)cc3)[nH]c2c1`: “inactive”; `COc1cc(CN2CCC3(CC2)C(=O)NCN3Cc2ccc(Cl)cc2)ccc1F`: “inactive”. Next, `CCn1cc(C(=O)NCCCN2CCCC(C)C2)c(=O)c2cc(S(=O)(=O)N(C)C3CCCCC3)ccc21` (centres undefined): 8.41 µM (active); `Cc1ccc(-c2csc3nc[nH]c(=O)c23)c(C)c1`: “inactive”. On to `Cc1ccc(C)c(CN2C(=O)c3ccccc3S(=O)(=O)c3ccc(C(=O)NCCc4ccc(Cl)cc4)cc32)c1`, for which the Potency was 7.5 µM (active). The value for `CCCN(CCC)CC(O)Cn1cc(/C=C/C(=O)c2ccc(C)cc2)c2ccccc21` (centres undefined) was 4.73 µM (active).

`CC(C)NC(=O)N1Cc2[nH]cnc2C[C@H]1C(=O)NCc1ccc(Cl)cc1`: the Potency result is “inactive”. Next, `O=c1c2c([nH]c3ccc(Br)cc13)CCCC2`: 6.68 µM (active); `Cc1ccc(-n2nc3c(c2NC(=O)C(C)C)CS(=O)(=O)C3)c(C)c1`: “inactive”; `O=C(Nc1ccc2c(N3CCOCC3)ncnc2c1)c1ccc(Br)o1`: 2.66 µM (active). Next, `Cc1cc(C)cc(N2CCN(c3cc(C4CC(O)C4)nc(C)n3)CC2=O)c1` (centres undefined): “inactive”; `COc1cncc(Nc2cnc3ccc(-c4ccc(OC)c(OC)c4)nn23)c1`: 1.22 µM (active); `O=S(=O)(c1cccc(F)c1)N1CCC2(CC1)CC(Cc1nc(C3CC3)no1)CCO2` (centres undefined): “inactive”. The value for `COCc1nc(-c2ccc(OC3CN(S(=O)(=O)c4ccccc4C)C3)cc2)no1` was “inactive”; that for `O=C(O)/C=C/c1cccc(NC(=O)c2ccc(Cl)cc2)c1` was “inactive”. With `O=C(c1cccc(Cl)c1)N1CCC(c2nn(Cc3ccccc3)c(=O)[nH]2)CC1`, the Potency result was “inactive”. As for `COCCN(CCOC)c1nc(N)c2c(N)nc3c(c2c1C#N)CC(=O)N3Cc1ccc(Cl)cc1`, the Potency was 5.96 µM (active). For the compound `O=C(O)c1ccc(C2SCC(=O)N2Cc2ccco2)cc1` (centres undefined), the Potency result is “inactive”. Next, `COc1ccc(-n2nc(C(=O)NCC(=O)N3CCN(c4ccccc4OC)CC3)c3ccccc3c2=O)cc1OC`: 6.68 µM (active); `CNC(=O)N1CCC(C2CCN(C(=O)CCCC(=O)O)C2)CC1` (centres undefined): “inactive”. For the compound `Cc1cn2nc(C(=O)N3CCC(NC(=O)c4ccc(F)cc4)CC3)cc2c(=O)[nH]1`, the Potency result was “inactive”. The value for `CCOc1ccccc1NC(=O)Nc1ccc2nc(N3CCN(C)CC3)cc(C)c2c1` was 1.33 µM (active); that for `O=C(c1ccccc1F)N1CCCC2(C1)C(=NC1CCCC1)NC(=O)N2c1cc(F)cc(F)c1` (centres undefined) was “inactive”. Next, `COc1cccc([S+](=O)([O-])N2CCC3(CC2)C(=NC2CCCCC2)NC(=O)N3c2cc(F)cc(F)c2)c1`: “inactive”; `CCN1CCN(c2cc(C)c3cc(NC(=O)/C=C/c4ccc(C)cc4)ccc3n2)CC1`: 4.22 µM (active); `CCCn1cnnc1CNC(=O)CC1C(=O)NCCN1Cc1ccoc1` (centres undefined): “inactive”. As for `CC1CN(C(=O)Nc2ccc(C(=O)NCCc3ccccc3)cc2)c2ccccc2S1` (centres undefined), the Potency entry is “inactive”. The value for `CCOC(=O)N1CCc2c(sc3c2c(=O)n(CCc2ccccc2)c(=O)n3Cc2c(F)cccc2Cl)C1` was 2.66 µM (active); that for `COc1cccc(NC(=O)CCc2c(C)nc3c4cccnc4nn3c2C)c1` was “inactive”; that for `COc1ccc(CNCc2cc3c(C(C)(C)C)nn(-c4ccccc4)c3[nH]c2=O)cc1` was 0.842 µM (active). The value for `CCCn1c2c(c(=N)c3c1CCC3)CCCC2` was 10.6 µM (active); that for `Cc1ccc(S(=O)(=O)N2CCC(C(=O)NCC3CC3)CC2)cc1` was “inactive”. The value for `COc1ccc(O)c(-c2cc(-c3cccs3)[nH]n2)c1` was “inactive”; that for `C#CCN1c2ccccc2Sc2cccnc21` was 6.68 µM (active). As for `COc1ccc(C(=O)N2CCCC3(C2)NC(=O)N(Cc2cccc(Cl)c2)C3=O)cc1F` (centres undefined), the Potency entry was “inactive”. In the case of `CCOc1ccc(-c2nonc2NC(=O)c2ccc(C)cc2)cc1OCC`, the Potency is 1.68 µM (active). Next, `COc1ccc(-c2nc(Cn3c(SCc4ccccc4F)nc4ccncc43)c(C)o2)cc1OC`: 8.41 µM (active).
